Screens as filed in PubChem BioAssay.
MCL1-BIM inh = MCL1-BIM-BH3 interaction inhibition (human); GST-MCL1 / FITC-Bim-BH3 fluorescence polarization; inhibition, % at 10.9 µM; 320,000 tested, 0.68% active; AID 2057;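 active = inhibition above the mean inhibition of all tested compounds plus 3 SD, set per campaign, cut at about 40% in these data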;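 also: 0% = DMSO wells and 100% = unlabeled Bim-BH3 peptide control; higher means more loss of mP so more displacement of Bim peptide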
Mcl1 Noxa PPI = Mcl-1/Noxa interaction inhibition. TR-FRET Mcl-1/Noxa peptide binding, 2 h. inhibition, % at 21.7 µM. 220,000 tested, 1.5% active. AID 1022;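 active = compounds that cut the protein-peptide binding signal by more than 50% relative to plate controls in a single-dose test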;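 also: His-tagged Mcl-1 with rhodamine Noxa BH3 peptide and terbium anti-His antibody; 0% = Mcl-1 plus Noxa peptide wells and 100% = peptide-only wells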
Mcl1 Bid PPI = Mcl-1/Bid interaction inhibition. Q07820. TR-FRET Mcl-1/Bid-Dy647 peptide binding, 1536-well. inhibition, % at 21.7 µM. 220,000 tested, 0.97% active. AID 1021;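 active = compounds that cut the binding signal by more than half at the single screening dose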;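 also: His-tagged Mcl-1 with europium anti-His antibody binding Bid BH3 peptide; 0% = Mcl-1 plus peptide wells and 100% = peptide-only wells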
Mcl-1 Bim block = inhibitors of Bim-Mcl-1 interaction, human; Q07820; Bead-based flow cytometry, Bim peptide-Mcl-1 binding; inhibition, % at 10 µM; 190,000 tested, 0.1% active; AID 1009; in the data active = inhibition above about 40%;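 also: 0% = no compound tracer wells and 100% = peptide blocker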
GLD-1 TGE inh = GLD-1-TGE RNA interaction inhibition (C. elegans) | inhibition, % at 5.96 µM | AID 2280 | 320,000 tested, 0.44% active | Q17339 | purified GLD-1 + fluorescein TGE RNA, fluorescence polarization;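 active = percent inhibition above a per-plate cutoff, the plate mean of test compounds plus 3 SD, cut at about 30% in these data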;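 also: 0% = DMSO wells with GLD-1 and probe and 100% = wells lacking GLD-1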
Target sequence (Q17339 whole entry, looked up): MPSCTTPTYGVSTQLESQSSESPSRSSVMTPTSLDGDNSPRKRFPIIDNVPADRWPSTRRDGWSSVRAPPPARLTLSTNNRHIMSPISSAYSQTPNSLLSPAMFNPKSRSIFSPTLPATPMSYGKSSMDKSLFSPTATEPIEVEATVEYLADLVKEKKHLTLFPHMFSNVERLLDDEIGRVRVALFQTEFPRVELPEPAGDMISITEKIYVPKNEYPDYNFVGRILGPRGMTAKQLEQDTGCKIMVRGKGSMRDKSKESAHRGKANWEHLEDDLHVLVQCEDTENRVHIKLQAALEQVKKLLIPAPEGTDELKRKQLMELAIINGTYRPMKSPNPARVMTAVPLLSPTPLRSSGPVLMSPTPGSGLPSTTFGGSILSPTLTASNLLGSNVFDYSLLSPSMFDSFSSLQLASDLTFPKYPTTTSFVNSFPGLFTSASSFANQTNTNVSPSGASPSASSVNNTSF
BCLXL inh = blocks human Bcl-xL binding to Bim BH3 peptide | inhibition, % at 10.9 µM | AID 2129 | 320,000 tested, 0.7% active | GST-Bcl-xL / FITC-Bim BH3 peptide fluorescence polarization;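 active = inhibition above the mean of all tested compounds plus 3 SD, cutoff set per campaign, cut at about 30% in these data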;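 also: 0% = DMSO wells and 100% = unlabeled Bim-BH3 peptide competitor; inhibitors lower millipolarization by displacing the labeled peptide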
Target sequence (Q07817 whole entry, looked up): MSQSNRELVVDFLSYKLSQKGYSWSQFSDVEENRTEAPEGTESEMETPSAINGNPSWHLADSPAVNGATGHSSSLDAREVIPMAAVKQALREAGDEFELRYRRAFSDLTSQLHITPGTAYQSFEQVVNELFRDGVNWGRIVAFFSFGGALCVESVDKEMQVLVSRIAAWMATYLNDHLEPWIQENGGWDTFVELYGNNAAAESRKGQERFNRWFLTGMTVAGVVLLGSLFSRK
BCLXL inh confirm = counter-screen for MCL1 inhibitors: confirmation of human Bcl-xL inhibitors; shares compounds with MCL1-BIM inh; GST-Bcl-xL / FITC-Bim BH3 peptide FP binding; inhibition, % at 10.9 µM; 1,700 tested, 54% active;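 active = inhibition above a cutoff equal to the mean inhibition of all tested compounds plus 3 SD, cut at about 30% in these data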;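 also: 0% = DMSO wells and 100% = unlabeled Bim BH3 control peptide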
MCL1 inh confirm = confirmation of human MCL1 and BIM-BH3 interaction inhibitors. GST-MCL1 / FITC-Bim-BH3 fluorescence polarization. 1,700 tested, 61% active. AID 2168. inhibition, % at 10.9 µM. shares compounds with MCL1-BIM inh;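 active = inhibition above the average of all tested compounds plus 3 SD, cut at about 40% in these data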;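 also: 0% = DMSO wells and 100% = unlabeled Bim-BH3 control peptide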
An asterisk follows results filed as active; x = no result given; + = active, no number. Hits are enriched below; roughly 2.3% of the tested compounds scored in any of these assays.

SMILES	MCL1-BIM inh	Mcl1 Noxa PPI	Mcl1 Bid PPI	Mcl-1 Bim block	GLD-1 TGE inh	BCLXL inh	BCLXL inh confirm	MCL1 inh confirm
O=C1CCCC2=C1C(c1ccco1)Nc1ccc3ccccc3c12 (stereo not drawn)	66.5*	99.0*	60.0*	1.0	8.7	25.3	27.7	78.4*
COCCN(C(=O)COC(=O)CCc1c[nH]c2ccccc12)c1c(N)n(Cc2ccccc2)c(=O)[nH]c1=O	-1.2	x	x	x	4.8	-0.9	x	x
Cc1cc(C2(O)C(=O)Nc3ccccc32)ccc1F (stereo not drawn)	79.4*	x	x	x	5.3	3.8	14.4	23.6
CC(C(=O)NC1CCCCC1)N(Cc1ccccc1)C(=O)c1snc(C(N)=O)c1N (stereo not drawn)	3.5	x	x	x	-1.2	3.2	x	x
COc1cc(/C=N/n2c(=S)[nH]nc(C)c2=O)cc([N+](=O)[O-])c1O	7.7	10.6	-40.4	0.0	2.3	5.8	x	x
COc1cccc(N2C(=O)CC(Nc3ccc(N4CCOCC4)cc3)C2=O)c1 (stereo not drawn)	28.1	16.9	-155.9	-1.0	6.3	17.4	x	x
O=C(CSc1ccc(Cl)cc1)c1ccco1	63.5*	41.0	4.4	-1.0	1.2	17.4	23.2	75.2*
COc1ccc(C)cc1NC(=O)CSc1nnc2ccc(-c3ccncc3)nn12	4.8	x	x	x	8.3	2.4	x	x
CCC(=O)Nc1ccc2nc3c(=O)[nH]c(=S)[nH]c3nc2c1	98.0*	x	x	x	16.0	61.3*	107.2*	160.6*
CN(CC(=O)Nc1ccc(Cl)cc1)CC(=O)Nc1cccc(Br)c1	-22.1	x	x	x	5.4	0.2	x	x
NC(=O)CC(NC(=O)c1cccc(Br)c1)c1ccc(N2CCN(c3ccc(F)cc3)CC2)c([N+](=O)[O-])c1 (stereo not drawn)	6.7	x	x	x	2.4	2.7	x	x
CCN(CC)c1ccc(/C=C/C(=O)C2C(=O)C=C(C)OC2=O)cc1 (stereo not drawn)	79.4*	24.8	-46.3	x	-102.4	76.2*	78.8*	124.8*
CN(C)c1cc(NC(=O)CNC(C)(C)CC(C)(C)C)c2ccccc2n1	1.2	4.2	-2.4	-3.0	-2.1	1.0	x	x
CC(C)CCOCC1CC2(CC(C)(c3csc(N)n3)OC2=O)C(=O)O1 (stereo not drawn)	167.9*	-66.2	-21.0	-7.0	1.7	-7.3	3.3	-4.5
CCn1ccnc1C(O)(c1ccccc1)c1ccccc1	1.5	x	x	x	2.0	2.1	x	x
Cc1c(C)n(Cc2ccc(F)cc2)c2ccc(C(=O)N3CCN(c4ccccn4)CC3)cc12	1.0	x	x	x	2.0	0.9	x	x
CSc1ccc(C2C(C(=O)c3ccco3)=C(O)C(=O)N2c2nnc(SC)s2)cc1 (stereo not drawn)	92.8*	x	x	x	92.7*	111.1*	142.6*	167.7*
O=C(O)C1Nc2ccc(Br)cc2C2C=CCC12 (stereo not drawn)	100.5*	x	x	x	6.8	78.6*	66.8*	107.0*
Cc1ccc2nc3c(cc(C(=O)NCc4ccco4)c(=N)n3Cc3ccco3)c(=O)n2c1	57.7*	21.8	-31.2	-1.0	-0.1	30.0	13.0	7.1
Cc1ccc(S(=O)(=O)NCC(=O)OCC(=O)N2C(C)CCCC2C)cc1 (stereo not drawn)	x	x	x	x	-0.3	x	x	x
COc1ccc(/C=N/N=C2/CC(C)(C)Cc3n[nH]c(=O)cc32)cc1	155.2*	16.8	-47.3	1.0	120.4*	138.0*	49.5*	63.4*
C=CCOc1ccc(C2OC34CCCCC3C(C#N)(C#N)C2(C#N)C(=N)O4)cc1 (stereo not drawn)	114.8*	-3.7	-86.7	2.0	75.2*	104.3*	76.0*	93.9*
Cc1ccccc1-n1nc2c(c1NC(=O)CC(C)C)CS(=O)C2 (stereo not drawn)	-12.9	x	x	x	-7.6	-0.7	x	x
O=C(COC(=O)c1cc(Cl)ccc1O)Nc1cc(C(F)(F)F)ccc1N1CCOCC1	x	x	x	x	4.2	x	x	x
O=C(O)C1CCCC2CN3CCc4c([nH]c5ccccc45)C3C(O)C21 (stereo not drawn)	104.0*	x	x	x	34.8*	86.4*	29.4	31.2
SMILES	MCL1-BIM inh	Mcl1 Noxa PPI	Mcl1 Bid PPI	Mcl-1 Bim block	GLD-1 TGE inh	BCLXL inh	BCLXL inh confirm	MCL1 inh confirm
COc1ccc(OC)c(NC(=O)Nc2ccc3c(c2)OCO3)c1	-0.5	x	x	x	5.0	5.9	x	x
O=C(CN1CCN(S(=O)(=O)c2ccccc2F)CC1)NCC1(N2CCOCC2)CCCCC1	-4.3	x	x	x	-6.3	-6.5	x	x
Cc1cc(C)c2nc(-c3ccccn3)cc(C(=O)n3cccn3)c2c1	14.9	9.9	-22.7	-1.0	4.2	9.2	x	x
Nc1c(NCc2ccccc2)c(=O)[nH]c(=O)n1Cc1ccccc1	88.0*	11.2	-55.0	-6.0	86.0*	70.0*	8.0	14.9
COc1cc(/C=C2/C(=N)N3N=C(CC(=O)N4CCOCC4)SC3=NC2=O)ccc1OCc1ccc(F)cc1	-4.7	x	x	x	-1.9	0.5	x	x
Cc1cccc(N2CSC3=C(C#N)C(c4ccc(C)o4)CC(=O)N3C2)c1 (stereo not drawn)	54.4*	107.5*	70.9*	-11.0	0.6	9.9	4.7	34.7
CCC(=O)Oc1ccc2c(c1)O/C(=C\c1ccco1)C2=O	117.9*	-2.9	-29.6	x	89.0*	111.5*	46.8*	76.1*
C[N+](C)(C)C[C@H](O)CC(=O)[O-]	2.4	x	x	x	6.3	4.2	x	x
CC1(C)CC(NS(=O)(=O)c2ccc(S(N)(=O)=O)cc2)CC(C)(C)N1	117.7*	x	x	x	88.8*	96.8*	10.9	4.0
Cc1ccc(C)n1-c1sc2c(c1C(=O)O)CCCC2	70.3*	37.5	-56.3	-3.0	-5.8	20.2	16.9	49.0*
O=C1c2cccc3c(N4CCCCC4)ccc(c23)C(=O)N1c1ccc(O)cc1	68.5*	15.2	-50.1	2.0	36.4*	54.1*	59.6*	71.5*
CC1CCCN(Cc2c(O)ccc3c2O/C(=C\c2ccco2)C3=O)C1 (stereo not drawn)	151.7*	58.1*	-3.9	0.0	95.0*	123.3*	119.4*	133.1*
CC1(C(=O)N(CC(=O)NC2CCCC2)Cc2ccccc2)CC(=O)N=C2C=CC=CN21 (stereo not drawn)	8.6	x	x	x	9.1	3.1	x	x
Cc1nnc(NS(=O)(=O)c2ccc(Br)cc2)s1	6.0	x	x	x	0.0	6.6	x	x
CCCCC1=CC2=C(c3ccco3)C(=O)C(C)(OC(=O)c3ccc(OC)cc3)C(=O)C2=CN1CCc1ccccn1 (stereo not drawn)	23.2	16.2	-66.6	x	15.6	13.2	x	x
COc1ccc(S(=O)(=O)Oc2ccc3c(c2)O/C(=C\c2cccnc2)C3=O)cc1	5.5	5.3	9.8	0.0	-1.5	0.8	x	x
COc1ccc(NS(=O)(=O)c2ccc(-n3nnc4ccccc43)c([N+](=O)[O-])c2)cc1	1.8	5.5	-22.3	0.0	-6.0	4.6	x	x
CCOCCCNC(=O)CN1CCN(S(=O)(=O)c2ccc3c(c2)CCC3)CC1	-15.2	x	x	x	1.8	-6.8	x	x
Cc1ccc(CNc2ccc3c(c2)OCO3)c(C)c1	143.5*	38.4	-61.2	3.0	0.3	127.1*	72.2*	89.9*
Cc1ccc(C)n1-c1ccc(C(=O)O)cc1	44.7*	61.9*	-47.8	-3.0	5.5	11.2	21.4	40.8*
CCCOc1cccc(C2C(C(=O)c3ccco3)=C(O)C(=O)N2c2nnc(C)s2)c1 (stereo not drawn)	53.7*	x	x	x	55.8*	40.6*	55.8*	72.3*
NS(=O)(=O)c1cc(C(=O)NC2CCSc3ccccc32)ccc1Cl (stereo not drawn)	79.1*	x	x	x	5.9	33.6*	29.6	70.2*
